Laboratory results as given in PubChem BioAssay (NCI).
About 83,000 compounds went through this panel and 20% of them were active in at least one assay; those are over-represented in the sample as a whole.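 Method: cells in 96-well plates; compound added at one concentration; 48 h incubation; percent growth measured; values under 10 scored active.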 Unmarked numbers belong to inactive results. The source made the active and inactive calls.

Assays:
Test in all cases: NCI-60 one-dose screen, 48 h (100 = growth as untreated, 0 = no growth, -100 = all killed)
SK-MEL-2 melanoma = details: 10 µM
EKVX NSCLC = details: 10 µM
SN12C renal = details: 10 µM
TK-10 renal = details: 10 µM unless noted
ACHN renal = details: 10 µM
CAKI-1 renal = details: 10 µM
CCRF-CEM leukemia = details: 10 µM
MOLT-4 leukemia = details: 10 µM
A498 renal = details: 10 µM
UO-31 renal = details: 10 µM

Structure (SMILES)	growth (SK-MEL-2 melanoma)	growth (EKVX NSCLC)	growth (SN12C renal)	growth (TK-10 renal)	growth (ACHN renal)	growth (CAKI-1 renal)	growth (CCRF-CEM leukemia)	growth (MOLT-4 leukemia)	growth (A498 renal)	growth (UO-31 renal)
Cc1cc2ccccc2c(O)c1C#N	112%	108%	95.3%	110%	99.1%	115%	104%	108%		
CCC(C)(C)C1CCC(O)CC1 (stereo not given)	103%	94.9%	98.7%	98.7%	97.7%	115%	93.5%	106%	97.8%	
Cc1ccc(C(=O)c2ccccc2)c(C)c1	108%	105%	99.2%	109%	103%	121%		116%	104%	
CSc1[nH]c(=O)ncc1F	117%	101%	101%	109%	95%	91.5%	91.2%	117%	101%	
Cc1ccc(C(=O)NC2c3ccccc3Oc3ccccc32)cc1	66.4%	64.6%		54.4%	40%	64.9%	56.7%	45.5%	43.5%	34.4%
CC1(O)OC(COc2ccc(Cl)cc2)COC1O (stereo not given)	126%	94.7%	101%	108%	103%	90.1%	98.7%	60.9%	100%	
N#CSc1cc(S(N)(=O)=O)ccc1N	104%	115%	101%	106%	112%	124%		84.5%		
CCNCCCCNCCCCNCCCCNCCCCNCC	97.1%	76.2%	115%	63.6%	80.4%	77.7%	128%	151%	129%	
Cc1ccc(C)n1-c1ccsc1C(=O)NNC(=O)CCl	91.2%	81.2%	92.2%	105%	98.5%	84.8%	61%	92.9%	104%	
O=C(Cc1nc2ccc([N+](=O)[O-])cc2nc1CC(=O)c1cccnc1)c1cccnc1	113%	63.2%	56.2%	75.5%	54.1%	81.5%	48.7%	80.8%	86.9%	
CC(=O)Cc1cc(-c2cc(CC(C)=O)[nH]n2)n[nH]1	111%	89.8%	94.2%	92.4%	95.1%	87.7%	101%	114%		
Nc1ncnc2[nH]ncc12	-14.1% (active)	30.4%	14%	1.19% (active)	8.29% (active)	-9.29% (active)	13.1%	25.9%	8.78% (active)	
C=CCc1cc(C(C)=O)cc(OC)c1O	130%	100%	105%	102%	121%	98.2%	106%	98%	100%	
c1c(-c2cc(C3CC3)[nH]n2)n[nH]c1C1CC1	104%	76.6%	102%	106%	99.3%	97.6%	67%	95.2%	97.6%	
CN(C)CCC(=O)c1ccc(O)cc1	107%	107%		106%	114%	97.1%	109%	113%	99.4%	87.2%
O=C1NC(=O)C2C(=O)NC(=O)C1C21CCc2ccccc21 (stereo not given)	118%	90.1%	100%	145%	95.6%	77.7%	78.6%	111%	137%	
CCCOC(=O)C(O)c1ccccc1 (stereo not given)	106%	50.6%	102%	106%	98.3%	96.3%	88.8%	110%	94.7%	
CC(C)OC(C(=O)O)c1ccccc1 (stereo not given)	110%	108%	93.5%	98.4%	97.2%	101%	91.9%	125%		

Structure (SMILES)	growth (SK-MEL-2 melanoma)	growth (EKVX NSCLC)	growth (SN12C renal)	growth (TK-10 renal)	growth (ACHN renal)	growth (CAKI-1 renal)	growth (CCRF-CEM leukemia)	growth (MOLT-4 leukemia)	growth (A498 renal)	growth (UO-31 renal)
CN(C)Cc1cc(C(C)(C)CC(C)(C)C)ccc1O	71.1%	98.4%		99.8%	82.4%	90.7%	99.6%	86.4%	116%	76.2%
CC(O)COc1ccc(-c2ccccc2)cc1 (stereo not given)	108%	93.6%	101%	106%	103%	91.9%	95.4%	121%	78.7%	
CC(=O)CC(=O)N(C)C	106%	93.5%	97%	98.4%	103%	88.3%	73.7%	120%		
COC(=O)c1[nH]c(=O)c(C#N)c(C(=O)OC)c1C(=O)c1ccccc1	114%	91.4%	95%	143%	98.1%	90%	105%	104%	113%	
CCc1nc(N)nc(N)c1-c1ccc(Cl)cc1	105%	74.9%	64.7%	104%	40.9%	91.4%	68.4%	56.4%	87.7%	
CC(C)C1CCCCC1O (stereo not given)	107%	81.9%	102%	110%	93.5%	101%	99.3%	148%	97.2%	
Cc1cc2nc(CC(=O)c3cccc([N+](=O)[O-])c3)c(=O)[nH]c2cc1C	95.4%	59.9%	86.5%	115%	87.3%	76.5%	76.3%	83.4%	127%	
OCC1OC(OC2C(O)C(CO)OC2(CO)OC2OC(CO)C(O)C(O)C2O)C(O)C(O)C1O (stereo not given)	106%	103%	103%	106%	113%	115%	88.6%	126%	94.6%	
COC(=O)C(C)Oc1ccc(OC#N)cc1 (stereo not given)	110%	99.8%	91.8%	107%	101%	86.5%	102%	73.7%	107%	
O=C(Cc1nc2ccc([N+](=O)[O-])cc2nc1CC(=O)c1ccccc1)c1ccccc1	103%	55.8%	75%	104%	57%	62.9%	40.5%	54.2%	132%	
OCCN1CCOCC1	107%	116%	97.5%	106%	101%	132%	108%	104%	106%	
CC(C)NC(=O)OCc1c(COC(=O)NC(C)C)c(-c2ccc(Cl)c(Cl)c2)n2c1SCC2	37.8%	62.4%	36.4%	6.38% (active)	18.1%	-11.5% (active)	24.9%	17.1%		
c1ccc(/C(=N\N=C(/c2ccccc2)c2cccs2)c2cccs2)cc1		98%								
Clc1ccc(-c2nnc(-c3cccc4ccccc34)o2)cc1		34%								
O=C(c1ccc(O)cc1)c1ccc(O)cc1	101%		109%	95%	107%	110%	106%	102%	73.9%	85%
C=CC(O)CCC (stereo not given)	122%		99.5%	102%	98.5%	92.1%	98.4%	110%	108%	89.9%
Sc1ccc(Nc2c3ccccc3nc3ccccc23)cc1	40.7%		95.6%	104%	97%	92.2%	97.1%	94.1%		82.4%
